Screening data from PubChem BioAssay.
ClpP mod: qHTS Assay for Activators of ClpP; AID 651965, 2013; purified B. subtilis ClpP, FRET peptide cleavage, 20 min; 1.9% of 340,000 active; Potency, µM (top dose mostly 57.5 µM), without a hit: at the highest dose activity change, negative = active; ATP-dependent Clp protease proteolytic subunit (Bacillus subtilis (strain 168)), P80244; active means well fitted falling curve with a large enough effect; inconclusive means small, poorly fitted or top-dose-only effect; inactive means no such curve, though single readings can be large or run the other way; further: potency means the concentration at half of the fitted maximal effect; the source files actives as falling curves though it sought activators and does not explain the sign; nearly all actives have a fitted effect of over 65% in size
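ClpP 10 microg/mL final, pH 8 Tris/KCl buffer with BSA, glycerol, Tween-20; compound pinned in; FRET-FV substrate; RT 20 min; Ex320/Em430; ΔFRET vs ADEP 5.8 microM, DMSO, no enzyme.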
KCNH2 WT inh: blocks the wildtype human KCNH2 potassium channel. Q12809. U2OS, BacMam KCNH2, thallium flux FluxOr; stronger effect = lower value. activity change, % at 1.84 µM. 0.37% of 340,000 active. AID 720551;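 active means maximum activity change below -70%; inconclusive means maximum activity change between -70% and -50%; inactive means maximum activity change above -50%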; further: on the % scale 0 is the no-effect control and ±100 the full control effect
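U2OS cells transduced with wild-type KCNH2 virus are loaded with FluxOr dye for 45 min, and thallium flux is measured in kinetic reads before and after stimulation buffer. Rate constants are normalized to DMSO controls.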
p53 reactivation: restores transcriptional activity of mutant p53; 0.063% of 320,000 active; H1299 p53-A138V BP100-luciferase reporter, luminescence, 24 h; Potency, µM (doses to about 92.2 µM), inactives show top-dose activity change, positive = activation, usual class: activators; active means well fitted activation curve with a large enough effect; inconclusive means small, poorly fitted or top-dose-only effect; inactive means no such curve, though single readings can be large or run the other way; further: potency means the concentration at half of the fitted maximal effect; % of control where 0% means no effect; nearly all actives have a fitted effect of over 45% in size
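H1299 (p53-null), stable ts p53-A138V + BP100-Luc; 1000 cells/well, Opti-MEM/10% FBS; cpd 4 pt, 1:5; 24 h, 37 deg C, 5% CO2; detection reagent 10 min RT; luminescence.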
TRPV1 ag: human TRPV1 agonism; 0.19% of 320,000 active; Q8NER1; TRPV1-expressing cells, Fluo-8 calcium influx, agonist mode; AID 540275; activation, % at 8.33 µM; in the data active means activation above about 80%; inconclusive means between about 30% and that limit; further: 0% is about no effect
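TRPV1-expressing cells were cultured overnight at 35.5C and loaded with Fluo-8 calcium dye for 40 to 90 min at room temperature. After a 10 s baseline, compound was added and calcium influx was read kinetically for 3 min (ex 480/em 520 nm).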
TRPV1 PAM: human TRPV1 potentiation; Q8NER1; TRPV1-expressing cells, Fluo-8 calcium influx, capsaicin EC20 potentiation; potentiation, % at 8.33 µM; 0.02% of 320,000 active; AID 540277; in the data active means potentiation above about 80%; inconclusive means between about 30% and that limit; further: 0% is about no effect
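Cells expressing TRPV1 were dye-loaded with Fluo-8 and read kinetically: 10 s baseline, 3 min after compound (agonist portion), then 2 min after EC20 capsaicin (allosteric enhancer portion). Calcium-bound dye fluorescence at 480/520 nm.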
KCNH2 3.1 block: KCNH2 3.1 (human) potassium channel inhibition; activity change, % (tested at about 1.8 µM); U2OS KCNH2 3.1, thallium flux FluxOr; stronger effect = lower value; AID 720553; 0.95% of 340,000 active;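 active means maximum activity change below -70%; inconclusive means maximum activity change from -70% to -50%; inactive means maximum activity change above -50%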;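 further: thallium influx rate constant from kinetic fluorescence after stimulation buffer; on the % scale 0 is the no-effect control and ±100 the full control effect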
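We transduce U2OS cells with the mutant 3.1 virus, culture them overnight, load FluxOr with Red40 quencher for 45 min, then add stimulation buffer and read kinetically for 2 min to derive a normalized rate constant.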
* hit, by the source's call. Hits are enriched below; roughly 2.6% of the tested compounds scored in any of these assays.

What do the screens show for `Cc1cccc(NC(=O)Cn2c(=O)n(CCc3ccccc3)c(=O)c3sc4ccccc4c32)c1`?
ClpP mod: -27%

What do the screens show for `CCc1ccccc1N(c1nc(-c2ccc(OC)c(OC)c2)no1)c1nc(-c2ccc(OC)c(OC)c2)no1`?
ClpP mod: -2%

What do the screens show for `CSc1ccc(CN2CCC(n3nccc3NC(=O)c3ccccc3C)CC2)cc1`?
ClpP mod: 0%; KCNH2 WT inh: -126*; p53 reactivation: -4%; TRPV1 ag: -3; TRPV1 PAM: 26; KCNH2 3.1 block: -123*

Results for Cc1ccc2cc(CN(CC3CCCO3)C(=O)NC3CCCCC3)c(=O)[nH]c2c1C (stereo not drawn) ?
ClpP mod: inconclusive; KCNH2 WT inh: -4; p53 reactivation: 3%; TRPV1 ag: inconclusive; TRPV1 PAM: 0; KCNH2 3.1 block: -15

Results for O=S(=O)(NCC(c1cccnc1)N1CCOCC1)c1cccs1 (stereo not drawn) ?
ClpP mod: 0%; KCNH2 WT inh: -3; p53 reactivation: -7%; TRPV1 ag: 0; TRPV1 PAM: 28; KCNH2 3.1 block: 4

Results for CC(C)(C)CC(=O)NC1CC(=O)N(c2ccc3c(c2)OCCO3)C1 (stereo not drawn) ?
ClpP mod: -1%

Results for O=C(Nc1ccccc1F)C(=Cc1sc(N2CCOCC2)nc1-c1ccccc1)C(=O)Nc1ccccc1F ?
KCNH2 WT inh: -1; p53 reactivation: 5%; TRPV1 ag: 9; TRPV1 PAM: 10; KCNH2 3.1 block: -77*

How did Cc1cccc(N2CCN(C(=O)Cc3c(C(=O)O)c(C)cn3C)CC2)c1C do in these assays?
ClpP mod: -4%

Results for Cc1ccc(-n2c(=O)[nH]c3c(C(N)=O)nc(CC(C)C)nc32)cc1 ?
ClpP mod: 28µM*; KCNH2 WT inh: -1; p53 reactivation: 18%; TRPV1 ag: 7; TRPV1 PAM: -1; KCNH2 3.1 block: 4

Results for CN(CC(=O)Nc1ccc(F)cc1)CC(=O)N(C)C1(C#N)CCCCC1 ?
ClpP mod: -2%; KCNH2 WT inh: 0; p53 reactivation: -6%; TRPV1 ag: 2; TRPV1 PAM: 1; KCNH2 3.1 block: -115*

Results for CN(C)CCNC(=O)c1cc2c(s1)-c1ccc(Cl)cc1SC2 ?
ClpP mod: 5%; KCNH2 WT inh: -113*; p53 reactivation: -16%; TRPV1 ag: 5; TRPV1 PAM: -6; KCNH2 3.1 block: -81*

Results for CC(C)(C)NC(=O)NC(=O)CN1CCCc2ccccc21 ?
KCNH2 WT inh: 5; p53 reactivation: -1%; TRPV1 ag: 4; TRPV1 PAM: -3; KCNH2 3.1 block: -88*

What do the screens show for `O=C(O)c1ccccc1SC1CC(=O)N(c2cccc3ccccc23)C1=O` (stereo not drawn)?
KCNH2 WT inh: 4; p53 reactivation: 3%; TRPV1 ag: -4; TRPV1 PAM: -1; KCNH2 3.1 block: -23

What do the screens show for `COc1ccc(-n2c(SCC(=O)N/N=C(\C)c3cccnc3)nc3ccccc3c2=O)cc1`?
ClpP mod: 32µM*; KCNH2 WT inh: -1; p53 reactivation: 2%; TRPV1 ag: 1; TRPV1 PAM: 11; KCNH2 3.1 block: 6

What do the screens show for `CN1CCN(c2nc(-c3ccc(Cl)cc3Cl)nc3ccccc23)CC1`?
ClpP mod: 0%; KCNH2 WT inh: -18; p53 reactivation: -4%; TRPV1 ag: 17; TRPV1 PAM: -9; KCNH2 3.1 block: -124*

How did COc1ccc(OCC(=O)Nc2c(C(=O)N(CCN(C)C)Cc3ccco3)oc3ccccc23)cc1 do in these assays?
ClpP mod: -14%; KCNH2 WT inh: inconclusive; p53 reactivation: -7%; TRPV1 ag: 9; TRPV1 PAM: 5; KCNH2 3.1 block: -111*
